Measurements: PubChem BioAssay AID2284156 (EPA ToxCast)
Calls of active or inactive are those of the source. The calls were made as follows: active = hit-call score of the fitted dose curve at least 0.9, where 1 is the maximum; inactive = score below 0.9.

Each compound was assayed against Muscarinic acetylcholine receptor M5 (Homo sapiens) (UniProt P08912) (assay: ERF_FR_GPCR_hCHRM5: Eurofins (ERF) G Protein-Coupled Receptor (GPCR) Radioligand Binding LeadHunter Assay for human Muscarinic Acetylcholine Receptor M5 Antagonism, conducted at France lab site).
Procedure: ERF_FR_GPCR_hCHRM5 is a biochemical, single-readout assay that uses extracted gene-proteins in a cell-free assay. Measurements were taken 1 hour after chemical dosing in a 96-well plate. See M5 Human Acetylcholine (Muscarinic) GPCR Binding (Antagonist Radioligand) Assay, Cerep.ERF_FR_GPCR_hCHRM5 is an assay component calculated from the ERF_FR_GPCR_hCHRM5 assay. It is designed to measure radioligand binding using a type of binding reporter as detected by scintillation counting with radiometry technology.Data from the assay component ERF_FR_GPCR_hCHRM5 was analyzed at the assay endpoint, ERF_FR_GPCR_hCHRM5, in the positive analysis fitting direction relative to DMSO as the negative control and baseline of activity. Using a type of binding reporter, loss-of-signal activity can be used to understand changes in binding as they relate to gene CHRM5. To generalize the intended target to other relatable targets, this assay endpoint is annotated to the gpcr intended target family, where the subfamily is acetylcholine (Muscarinic).
Human cells are incubated for 60 minutes at room temprature with [3H]4-DAMP ligand (0.3 nM) and 4-Damp methiodide as control inhibitor.Test Sample Requirements: Minimum for 1) Screen: 60 ul of 10 mM stock -OR- 1 mg (pre-weighed) for 10 uM final testing. 2) Dose Response: 90 ul of 10 mM stock -OR- 1 mg (pre-weighed) for a top concentration at 10 uM.

Chain of Muscarinic acetylcholine receptor M5 (Homo sapiens) (P08912 whole entry, looked up): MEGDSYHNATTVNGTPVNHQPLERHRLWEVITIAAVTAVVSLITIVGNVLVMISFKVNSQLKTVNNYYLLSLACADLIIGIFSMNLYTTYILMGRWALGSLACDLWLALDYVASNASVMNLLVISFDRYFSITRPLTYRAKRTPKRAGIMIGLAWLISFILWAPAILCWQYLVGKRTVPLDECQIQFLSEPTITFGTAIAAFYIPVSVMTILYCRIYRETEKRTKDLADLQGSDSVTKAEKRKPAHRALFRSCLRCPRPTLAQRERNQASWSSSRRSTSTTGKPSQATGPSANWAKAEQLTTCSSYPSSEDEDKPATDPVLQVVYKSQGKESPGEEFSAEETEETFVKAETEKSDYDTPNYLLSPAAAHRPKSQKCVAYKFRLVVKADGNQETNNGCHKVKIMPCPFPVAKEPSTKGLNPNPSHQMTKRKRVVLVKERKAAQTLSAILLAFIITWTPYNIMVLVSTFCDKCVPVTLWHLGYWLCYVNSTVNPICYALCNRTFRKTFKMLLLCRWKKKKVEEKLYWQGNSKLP

For `O=C(/C=C/c1ccc(O)cc1)CC(=O)/C=C/c1ccc(O)cc1`, which outcome is on record?
The outcome was “inactive”.
